Assay results taken from PubChem BioAssay AID720492 (Broad Institute, 2013).
Active and inactive are the calls of the source.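 Rule for the calls: active = unnormalized dose curve rising to cross level 40 at or below the top tested dose; inconclusive = flat fit at moderately raised activity, or poor fit; inactive = the rest.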

experiment: miR-27b level by RT-PCR, dose response, miR-122 / miR-27b project, Huh7 cells, cherry-pick, activator set (AID 720492); settings: Huh7 miR-27b levels, qRT-PCR, 48 h; series mostly up to 35 µM

outcome, inactive:
COCC(=O)N(C)C[C@H]1Oc2cc(C#Cc3cccnc3)ccc2S(=O)(=O)N([C@H](C)CO)C[C@H]1C, CO[C@@H]1CN(C)C(=O)c2cc(NC(=O)c3ccc4c(c3)OCO4)ccc2OC[C@H](C)NC[C@@H]1C, C[C@@H]1CN([C@H](C)CO)S(=O)(=O)c2ccc(/C=C/c3ccccc3)cc2O[C@@H]1CN(C)C(=O)c1cccnc1, COCC(=O)N(C)C[C@H]1Oc2cc(-c3ccc(C#N)cc3)ccc2S(=O)(=O)N([C@@H](C)CO)C[C@H]1C, C[C@H]1CN([C@@H](C)CO)S(=O)(=O)c2ccc(C#Cc3ccncc3)cc2O[C@H]1CN(C)C(=O)C1CCOCC1, CN1C(=O)c2cc(NC(=O)c3cccc(F)c3)ccc2OC[C@H]2O[C@@H](CC(=O)O)CC[C@H]21, Cc1cccc(NC(=O)Nc2ccc3c(c2)C(=O)N(C)[C@@H]2CC[C@@H](CC(=O)NCc4ccccc4Cl)O[C@H]2CO3)c1, C[C@H]1CN([C@@H](C)CO)C(=O)c2cc(C#Cc3ccccc3F)cnc2O[C@H]1CN(C)C(=O)C1CCCCC1, CN1C(=O)c2cc(NC(=O)c3cccc(F)c3)ccc2OC[C@@H]2O[C@@H](CC(=O)O)CC[C@@H]21, CO[C@@H]1CN(C)C(=O)c2cc(NS(=O)(=O)c3ccc(Oc4ccccc4)cc3)ccc2OC[C@H](C)NC[C@@H]1C, Cc1cccc(NC(=O)Nc2ccc3c(c2)C(=O)N(C)[C@@H]2CC[C@H](CC(=O)NCc4ccccc4Cl)O[C@H]2CO3)c1, CN1C(=O)c2cc(NC(=O)c3cccc(F)c3)ccc2OC[C@@H]2O[C@@H](CC(=O)O)CC[C@H]21, CCCC#Cc1ccc2c(c1)O[C@H](CN(C)C(=O)c1ccncc1)[C@H](C)CN([C@@H](C)CO)S2(=O)=O, CN1C(=O)c2cc(NC(=O)c3cccc(F)c3)ccc2OC[C@H]2O[C@H](CC(=O)O)CC[C@H]21, C[C@H]1CN([C@@H](C)CO)C(=O)c2cc(-c3ccc(C#N)cc3)cnc2O[C@H]1CN(C)C(=O)Nc1ccc(C(F)(F)F)cc1, COc1cccc(-c2ccc3c(c2)O[C@H](CN(C)C(=O)C2CCOCC2)[C@H](C)CN([C@@H](C)CO)S3(=O)=O)c1, C[C@H](CO)N1C[C@H](C)[C@H](CN(C)C(=O)C2CCOCC2)Oc2cc(C#Cc3ccncc3)ccc2S1(=O)=O, C/C=C/c1cnc2c(c1)C(=O)N([C@@H](C)CO)C[C@H](C)[C@H](CN(C)S(=O)(=O)c1ccc(OC)cc1)O2, C[C@@H]1CN([C@@H](C)CO)S(=O)(=O)c2ccc(C#Cc3ccncc3)cc2O[C@@H]1CN(C)C(=O)C1CCOCC1, COCC(=O)N(C)C[C@H]1Oc2cc(C#Cc3cccnc3)ccc2S(=O)(=O)N([C@@H](C)CO)C[C@H]1C, C[C@H]1CN([C@@H](C)CO)C(=O)c2cc(C#Cc3ccccc3F)cnc2O[C@@H]1CN(C)C(=O)C1CCCCC1
